RE007 growth inh: less growth of the S. pombe RE007 Vpr strain. S. pombe RE007 Vpr strain, BacTiter-Glo ATP luminescence, 24 h. Potency, µM (doses to about 92.2 µM), for the others: top-dose activity change, negative = less growth, most hits filed as inhibitors. 360,000 compounds, 0.21% hits. AID 651644; active = well fitted falling curve with a large enough effect; inconclusive = small, poorly fitted or top-dose-only effect; inactive = no such curve, though single readings can be large or run the other way; note: nearly all actives have a fitted effect of over 50% in size
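Fission yeast strain RE007, carrying one chromosomally integrated HIV-1 vpr copy, was seeded at OD 0.01 in PMG+AL medium with 23 nL pinned compound. After 24 h at 30 °C and 99% humidity, viability was read by BacTiter-Glo luminescence.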
AmpC inh detg: inhibitors of E. coli AmpC beta-lactamase with detergent; P00811; AmpC hydrolysis of nitrocefin, absorbance 480 nm, 0.01% Triton; Potency, µM (top dose mostly 114 µM), for the others: at the top dose activity change, negative = inhibition, usual class: inhibitors; 370,000 compounds, 0.041% hits;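 note: 0% = no-compound wells and -100% = no-enzyme wells; nearly all actives have a fitted effect of over 25% in size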
Target sequence (P00811 whole entry, looked up): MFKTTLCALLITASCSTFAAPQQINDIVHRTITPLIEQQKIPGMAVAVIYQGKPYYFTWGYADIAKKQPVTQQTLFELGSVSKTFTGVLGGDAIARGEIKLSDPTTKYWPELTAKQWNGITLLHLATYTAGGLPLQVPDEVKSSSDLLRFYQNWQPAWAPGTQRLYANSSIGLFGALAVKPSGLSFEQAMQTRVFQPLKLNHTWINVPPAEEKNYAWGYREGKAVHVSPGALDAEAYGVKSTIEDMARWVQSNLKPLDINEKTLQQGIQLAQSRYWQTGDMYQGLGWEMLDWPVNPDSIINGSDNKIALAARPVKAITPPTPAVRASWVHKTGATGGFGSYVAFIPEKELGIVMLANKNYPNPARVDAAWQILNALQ
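AmpC (5.3 nM in the dispensed reagent) in 20 mM phosphate pH 7.0 with 0.01% (detergent screen) or 0.0001% Triton X-100 was preincubated with compounds for 15 min at room temperature. Nitrocefin was then added from an 800 uM solution, and hydrolysis was followed at 480 nm.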
Sm TGR inh: blocks Schistosoma mansoni thioredoxin glutathione reductase | Q962Y6 | purified TGR, DTNB reduction, TNB absorbance 405 nm | Potency, µM (series often up to 114 µM), for inactives: at the top dose activity change, negative = inhibition, most hits filed as inhibitors | 360,000 compounds, 3% hits; note: nearly all actives have a fitted effect of over 60% in size
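First, TGR (20 nM dispensed) and NADPH were mixed with compound. Second, a 15 min room-temperature incubation followed. Third, further NADPH and then DTNB were added to start the reaction. Finally, TNB absorbance was monitored kinetically.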
AMA1 RON2 block: AMA1-RON2 (P. falciparum) interaction inhibition; Potency, µM (titrated, usually from 58.2 µM), for the others: at the highest dose activity change, negative = inhibition, usual class: inhibitors; AlphaScreen AMA1-biotinylated RON2 peptide binding; 360,000 compounds, 0.2% hits;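 note: 0% = vehicle wells and -100% = peptide control; nearly all actives have a fitted effect of over 45% in size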
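AMA1 (3D7) with his tag at 25 nM final met compounds first, then biotinylated RON2 peptide at 25 nM; detection used donor plus acceptor beads, 10 µg/mL apiece, read by AlphaScreen after 30 min at room temperature.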
AmpC inh no detg: blocks E. coli AmpC beta-lactamase in detergent-free assay. P00811. AmpC nitrocefin hydrolysis, absorbance 480 nm, 0.0001% Triton. Potency, µM (top dose mostly 57.1 µM), inactives show at the top dose activity change, negative = inhibition, most hits filed as inhibitors. 330,000 compounds, 0.52% hits. AID 485341;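 note: plate controls were no compound for no effect and no enzyme for full effect; nearly all actives have a fitted effect of over 20% in size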
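20 mM phosphate pH 7.0 + 0.01% (detergent screen) or 0.0001% Triton X-100; 5.3 nM AmpC reagent; cpd preinc 15 min RT; nitrocefin (800 uM stock) to start; A480 q20 s × 4 min; Activity was normalised to no-enzyme and no-compound control wells.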
Active calls of the source: *; ? = inconclusive; . = no result given; [ ] = another dose, or the depositor's remark. In the library only some 3.2% were active in any assay of this set; here they are far more common. Unless noted, calls come from the whole dose curve; as a rule, active = well fitted curve in the direction sought with a large enough effect; inconclusive = small, poorly fitted or top-dose-only effect, or another doubt; inactive = no such curve, though single readings can be large; an effect the other way counts as inactive or inconclusive. Unless noted, % is set by controls: 0 for no effect and ±100 for the full control effect; potency is the fitted concentration of half-maximal effect.

SMILES	RE007 growth inh	AmpC inh detg	Sm TGR inh	AMA1 RON2 block	AmpC inh no detg
CCn1c(SCC(=O)NCCc2ccccc2)nc2sc3c(c2c1=O)CCN(C)C3	-19.6%	3.4%	-2.7%	-16.3%	31.5%
CCOc1ccc(C(=O)CCC(=O)NN2CCCCC2)cc1	-11.7%	.	.	-4.2%	.
CCOC(=O)[C@H]1[C@H]2COc3ccc(C)cc3[C@@H]2N2C(=O)CN(Cc3ccco3)C(=O)[C@@]12C	3.9%	-4.4%	14.1µM*	1.3%	99.2%
Cc1cccc(-c2noc(CSc3nc(-c4ccc(F)cc4)cc(=O)[nH]3)n2)c1	.	22.5%	4.3%	.	.
Cc1ccc(C)c(-n2c(CCC(=O)O)ccc2-c2ccc(Cl)cc2)c1	.	4.2%	?	.	.
CCC(=O)N1CCN(c2ccc(NC(=S)NC(=O)c3cccc([N+](=O)[O-])c3)cc2)CC1	3.5%	-1.1%	10µM*	-6.8%	64.6%
Nc1c(N(CCO)C(=O)/C=C/c2ccco2)c(=O)[nH]c(=O)n1Cc1ccccc1	0.2%	-9.1%	50.1µM*	0.4%	-22.2%
Cc1cc(C)c(/C=C/c2onc(C)c2S(=O)(=O)N2CCC(C(=O)Nc3ccc(Cl)c(C(F)(F)F)c3)CC2)c(C)c1	.	-5.3%	-1.8%	.	.
CCOC(=O)c1c(NC(=S)NC)sc2c1CC(C)(C)SC2	0.3%	-4.1%	10µM*	51.8%	-56.6%
COc1cccc(C(Nc2ccccc2)c2ccc3ccc(C)nc3c2O)c1 (centres undefined)	-7.7%	.	.	37.5%	.
S=C(Nc1ccc(N2CCOCC2)cc1)Nc1ccc2snnc2c1	-0.6%	10.8%	35.5µM*	12.8%	-27.4%

High-throughput results from PubChem BioAssay.
